Measured values taken from PubChem BioAssay AID743279 (National Center for Advancing Translational Sciences (NCATS), 2014).
About 17,000 (4.7%) of roughly 360,000 compounds were called active. Not shown: some 5% with an inconclusive outcome. This is one part of a sample in which actives are shown more often than they occur. Values without a mark were called inactive. Cut-off read from the data, not from the text of the source: active = activity change below about -50%; inconclusive = mostly about -30% to -49%; inactive = weaker than that.

Test: qHTS for Inhibitors of Inflammasome Signaling: IL-1-beta AlphaLISA Primary Screen
Settings: THP-1 LPS/ATP IL-1B secretion, 16 h; at 57.5 µM, hits give low values
Excerpt: Inflammasomes are a set of intracellular multi-protein complexes that enable autocatalytic activation of inflammatory caspases and drive the innate immune response to counter harmful agents. […] A qHTS assay, based on AlphaLISA technology, was developed to screen the Molecular Libraries Small Molecule Repository (MLSMR) to look for novel inflammasome inhibitors. The assay detects IL-1B using AlphaLISA anti-IL-1B acceptor and donor beads. A decreased emission signal, indicating reduced IL-1B secretion, is the desired outcome for this assay. NIH Chemical Genomics Center [NCGC] NIH Molecular Libraries Probe Centers Network [MLPCN] MLPCN Grant: MH095513 Assay Provider: Shyam Biswal Ph.D., Johns Hopkins University Immunity. 2012 Jul 27;37(1):85-95. PMID: 22819042 [2] Curr Pharm Des. 2012;18(16):2320-8. PMID: 22390695
Three microliters containing 3000 THP-1 cells were dispensed into the wells of solid, white, tissue culture treated Greiner 1,536-well plates. Library compounds and positive control, Glyburide, were pin-transferred (23 nL) by a Kalypsys pin-tool equipped with a 1,536-pin array, resulting in final compound concentration ranges of 2.5 nM to 57.5 uM. After 1 hr of cell culture incubation (37 °C, 5% CO2), 1 microL of 1 microg/mL lipopolysaccharide (250 ng/mL, final) and 5 mM ATP (1.25 mM, final) were added to stimulate the cells. After 16 hr of cell culture incubation with the compounds, 1.5 uL of anti-IL-1B acceptor beads (6 ug/mL, final) and biotinylated antibody (0.6 nM, final) were added to the plate, followed by a 1 hr incubation at ambient temperature. To detect the secreted IL-1B, 1.5 uL of AlphaLISA SA-Donor beads (24 ug/mL, final) were added, followed by 30 min of incubation in the dark at ambient temperature. The AlphaLISA signal was read by a PerkinElmer EnVision plate reader with an ultrasensitive luminescence detector and 1536 Plate HTS AlphaScreen aperture (excitation of 680nm and emission of 615nm).
% is set by controls: 0 for no effect and ±100 for the full control effect.

| Compound | activity change |
| --- | --- |
| Cc1cccc(C(=O)Nc2ccc3c(c2)C(=O)N(CC(C)C)C3=O)c1 | 0.513% |
| O=C(NCCN1CCN(C(=O)c2cccc([N+](=O)[O-])c2)CC1)C(=O)NCc1ccc(Cl)cc1 | -11.8% |
| CC(C)(C)OC(=O)N1CCC(NC(=O)c2[nH]cnc2C(=O)N[C@@H](Cc2ccccc2)C(=O)OCc2ccccc2)CC1 | -58% (active) |
| Cc1ccc(-c2csc(NCCc3nc4cc(Cl)c(Cl)cc4n3CCOCCO)n2)cc1 | -12.6% |
| CCOc1ccc(N2C(=O)CC(N(CCc3ccc(OC)c(OC)c3)C(=S)Nc3ccccc3)C2=O)cc1 (stereo not drawn) | 44.8% |
| CC(=O)Nc1ccc(C(=O)N(C2=NC(C)CS2)c2ccc(Cl)cc2)cc1 (stereo not drawn) | inactive |
| COc1ccc(CC2(CO)CCN(Cc3cnn(C)c3)CC2)cc1 | 12.5% |
| CC1(C)CC(=O)C=C(c2ccccc2CO)C1=O | 22.9% |
| O=C(Nc1ccccc1)N1CCN(C2c3ccccc3-c3ccccc32)CC1 | -15.2% |
| O=C(/C=C/c1ccccc1)c1ccccc1O | -85.5% (active) |
| Cc1ccccc1S(=O)(=O)NC(=O)C1(C)CCN1C(=O)C1(c2ccc(Cl)cc2)CC1 (stereo not drawn) | 22.8% |
| Cc1ccc(OCC(O)CN2CCN(CC(O)COc3ccc(C)cc3Cl)CC2)c(Cl)c1 (stereo not drawn) | 4.54% |
| N#Cc1ccc(-c2ccc(Cl)cc2)nc1Oc1ccc(F)cc1 | 30% |
| COc1cccc(C(=O)OCC(=O)c2[nH]c(C)c(C(C)=O)c2C)c1 | 12.1% |
| COCCCNC(=O)c1ccc(-c2c(C)noc2C)c2ccoc12 | 46.4% |
| Cc1oc(C)c(C(=O)NCCCC(=O)O)c1C(=O)NCCCC(=O)O | 18.8% |
| CC(=O)NCCNC(=O)c1cc(-c2cccc3ccccc23)nc2ccccc12 | 0.0656% |
| CC(=O)OCC(C)n1c(=O)c2ccccc2n1C(C)=O (stereo not drawn) | 21.8% |
| COc1cccc2c1OCC(CN1CCN(C3CCCCC3)C(CCO)C1)=C2 (stereo not drawn) | 18.2% |
| Nc1cccc(-c2cc(-c3ccccc3)nc(-c3cccc(N)c3)n2)c1 | -9.31% |
| COc1ccc(-n2c(Cc3cccn3C)nnc2SCC(=O)Nc2cc(C)cc(C)c2)cc1 | -24.7% |

| Compound | activity change |
| --- | --- |
| COc1ccc(S(=O)(=O)N2CCN(C(=S)NCC3CCCO3)CC2)cc1OC (stereo not drawn) | 41.3% |
| CC(C)(C)NC(=O)C(CCc1ccccc1)n1c(=O)c(-c2ccccc2)nc2ccccc21 (stereo not drawn) | 0% |
| Cc1csc(NC(=S)Nc2cccc(Cl)c2)n1 | -99.2% (active) |
| CCOC(=O)CC1COCCN1C(=O)c1cc(COc2ccc(F)c(F)c2)on1 (stereo not drawn) | 64.4% |
| O=C(COC(=O)Cc1ccc(Cl)cc1Cl)NCc1ccco1 | 0.688% |
| Cc1ccc(C)c(NC(=S)NNC(=O)c2csc(C)c2)c1 | 12.4% |
| CCN(CC)S(=O)(=O)c1ccc(N2CCOCC2)c(NC(=O)C2COc3ccccc3O2)c1 (stereo not drawn) | -0.208% |
| Cc1nc2ccccc2nc1CC(O)(c1ccccc1)c1ccccc1 | 3.22% |
| Cc1cc(C)c(S(=O)(=O)N(C)CC(=O)NCC2CCCO2)c(C)c1 (stereo not drawn) | 4.54% |
| OC[C@@H]1CN(Cc2ccc(-c3ccccc3)cc2)C[C@H](n2cnc3c(NC4CCCC4)ncnc32)O1 | -3.87% |
| Clc1ccc(-c2cccc3nccn23)cc1 | 34.4% |
| CN(C(=O)c1cccc(NC(=O)Cc2ccc(NC(=O)C3CCCN(C(=O)C4CC4)C3)cc2)c1)C1CC1 (stereo not drawn) | 54.5% |
| COc1cccc(C(NC(C)=O)c2nc(-c3ccccc3OC)cs2)c1 (stereo not drawn) | 9.34% |
| CCOC(=O)C1=NOC(Cn2cc(C(C)=O)c(=O)[nH]c2=O)C1 (stereo not drawn) | -0.897% |
| COc1cccc(CC2(CO)CCN(Cc3cnc(-c4cccc(C)c4)nc3)CC2)c1 | -64.4% (active) |
| COc1ccccc1OCC(O)CN1CCOCC1 (stereo not drawn) | 5.64% |
| O=C(NCc1nnc(SCC(=O)N2CCCCCC2)o1)c1ccc(F)cc1 | 22.8% |
| Cc1ccccc1-c1ccc2c(c1)O[C@@H](CN(C)Cc1ccc(C(=O)O)cc1)[C@@H](C)CN([C@H](C)CO)S2(=O)=O | 20.6% |
| CC(Nc1nc(N2CCOCC2)nc2ccccc12)c1ccccc1 (stereo not drawn) | 0% |
| O=C(Nc1cc(Br)ccc1F)c1nc[nH]c1C(=O)NCc1ccccc1 | -4.71% |
| CN1CCN(C(=O)C2=C[C@H](c3ccc4c(c3)OCO4)C[C@H](OCc3ccc(CO)cc3)O2)CC1 | -10.6% |

| Compound | activity change |
| --- | --- |
| CCOc1cc(C(C(=O)NCC2CCCO2)N(C(=O)Cn2nnc3ccccc32)c2cccc(OC)c2)ccc1O (stereo not drawn) | -7.04% |
| CNC(=O)N1c2ccccc2C=Cc2ccccc21 | 0% |
| COc1ccc(N2CCN(C3CCCCC3NS(=O)(=O)c3ccccc3)CC2)cc1 (stereo not drawn) | -0.438% |
| COc1ccc(N(C)S(=O)(=O)c2ccc3c(c2)CC(C)N3C(=O)C2CC2)c(OC)c1 (stereo not drawn) | -63.4% (active) |
| Cc1cc(N2CCOCC2)nc2ccc(NC(=S)N3CCN(Cc4ccccc4)CC3)cc12 | -70.6% (active) |
| COc1ccc(C(O)C(O)(C(=O)OC(C)C)c2ccc(C)cc2)cc1 (stereo not drawn) | -21% |
| Cc1ccc2nc(SCC(=O)N3CCN(c4ccccc4)CC3)nc(=O)n2c1 | -22.4% |
| COc1c(F)c(F)c(-c2csc(N)n2)c(F)c1F | -14.1% |
| CCOc1cccc(=O)c2c(C)n(CC3CCCO3)c(C)c12 (stereo not drawn) | 13.1% |
| C[C@H]1CN([C@@H](C)CO)C(=O)c2cc(-c3ccccc3F)cnc2O[C@H]1CN(C)C(=O)C1CCOCC1 | 13.6% |
| Cc1ccccc1NC(=O)Cc1nc(COC(=O)C(C)(C)Oc2ccc(Cl)cc2)cs1 | 17% |
| CCc1ccccc1OCC(=O)Nc1ccc2c(c1)OCCO2 | -6.79% |
| CCC1(CC)Cc2ccccc2-c2nc(CCl)[nH]c(=O)c21 | 38.6% |
| CCOc1cc(/C=C(/C#N)c2ccc(Cl)cc2)cc(Cl)c1OCC(=O)O | 31.7% |
| CCc1cc(C(=O)N(CC)CC(=O)Nc2c(F)cccc2F)sc1C | -0.176% |
| COc1ccc(CS(=O)/C(Cl)=C(/Cl)C(=O)Nc2ccc(OC)nc2)cc1 (stereo not drawn) | -105% (active) |
| COc1cccc(C(=O)NNC(=O)/C=C/c2ccccc2)c1 | 12.5% |
| Cc1ccc(NC(=O)c2cc([N+](=O)[O-])ccc2Cl)c(O)c1 | -76% (active) |
| COc1ccc(C(=O)C2CCCN(Cc3ccc4nonc4c3)C2)c(C)c1 (stereo not drawn) | -3.49% |
| COc1ccc(C(C(O)C(=O)c2c[nH]c3ccccc23)N2CCN(c3ccccc3)CC2)cc1 (stereo not drawn) | 14.4% |
| COCCn1cnc2c1c(=O)n(Cc1ccc(Br)cc1)c(=O)n2Cc1ccccc1 | -61.2% (active) |

| Compound | activity change |
| --- | --- |
| Oc1ccccc1N1CCN(c2ncnc3sc(-c4ccccc4)cc23)CC1 | -28.1% |
| O=C(Nc1ccc(Br)cn1)c1ccc([N+](=O)[O-])o1 | -155% (active) |
| Cc1cc(C)cc(Oc2nc3c(C)cccn3c(=O)c2/C=C(\C#N)C(=O)NC2CCS(=O)(=O)C2)c1 (stereo not drawn) | -109% (active) |
| CC1(C(=O)NS(=O)(=O)c2ccccc2)CCN1C(=O)Cc1ccc(-c2ccccc2)cc1 (stereo not drawn) | -14.7% |
| COc1ccccc1CCNS(=O)(=O)c1cn(C)nc1C | -3.36% |
| CCn1ccnc1CN(C)C(=O)c1cc(COc2ccc(Cl)cc2OC)on1 | -11% |
| c1ccc(CNCc2ccc(CNCc3ccccc3)cc2)cc1 | -20.3% |
| C=C(C)COc1ccc(-c2nc(N)ncc2-c2ccccc2OC)c(O)c1 | -26.4% |
| COC(=O)c1ccc2nc(-c3cccc(Br)c3)c(Cc3ccc(OC)cc3C)n2c1 | 2.21% |
| C#CCOCCOCCOCCNc1nc(N2CCN(C(=O)CCCCCCCCCCNC(=O)[C@H]([C@@H](C)CC)n3cc(CCCCN=C(N)N)nn3)CC2)nc(N2CCN(C(=O)CCCCCCCCCCNC(=O)[C@H](CO)n3cc(CCCSC)nn3)CC2)n1 | -111% (active) |
| O=C(c1ccc(OC2CCN(Cc3ccccn3)CC2)cc1)N1CCCCCC1 | 2.11% |
| CSc1cccc(NC(=S)N(Cc2ccccc2)Cc2ccccn2)c1 | -6.44% |
| CCc1ccc(-c2nn(-c3ccccc3)cc2CSC(=N)N)cc1 | -102% (active) |
| OC[C@@H]1CN(Cc2ccc(Cl)cc2)C[C@H](n2cnc3c(NCc4ccncc4)ncnc32)O1 | -7% |
| O=c1[nH]c(NCCO)nnc1Cc1ccc(Cl)cc1 | -0.873% |
| CCOc1ccc(OCC)c(-c2c(=O)n(OCc3ccc(Cl)cc3)c3ccccc3[n+]2[O-])c1 | -67% (active) |
| Cc1cccc(NC(=S)N2CCC(C(=O)c3ccc(F)cc3)CC2)c1 | -26.4% |
| COc1ccc(S(=O)(=O)N2CCSCC2)cc1 | 0% |
| O=C(CN1C(=O)NC2(CCOc3ccccc32)C1=O)NCc1ccc(F)cc1 (stereo not drawn) | -15.8% |
| CCc1c(C)nc2c(OC)cccc2c1Cl | -3.94% |
